The source made the active and inactive calls. Rule for the calls: active = hit-call score of the fitted dose curve at least 0.9, where 1 is the maximum; inactive = score below 0.9.
Key:
Conditions in all cases: mRNA level, 48 h; actives raise or lower the signal
[1] = read-out: Lipase C (LIPC), LIPC (gene 3990); experiment: LTEA_HepaRG_LIPC: Life Technologies and Expression Analysis (LTEA) Assay for Lipase C (LIPC) using HepaRG (AID 2283514)
Outline: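 In this multiplexed gene-expression screen, human HepaRG cultures received test chemicals for 48 h across eight concentrations with 100 uM highest, in duplicate. Values reflect LIPC mRNA induction or suppression versus DMSO vehicle, from normalized qRT-PCR.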

[2] = read-out: Lipoprotein lipase (LPL), LPL (gene 4023); experiment: LTEA_HepaRG_LPL: Life Technologies and Expression Analysis (LTEA) Assay for Lipoprotein lipase (LPL) using HepaRG (AID 2283515)
Outline: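 Concentration-response testing used half-log steps from 100 uM in 0.5% DMSO on human HepaRG cells, 48 h, duplicate wells. Phenobarbital 1 mM served as induction control; LPL mRNA was normalized to ACTB, GAPDH, POLR2A.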

[3] = read-out: MicroRNA 122 (MIR122), gene 406906; experiment: LTEA_HepaRG_MIR122: Life Technologies and Expression Analysis (LTEA) Assay for MicroRNA 122 (MIR122) using HepaRG (AID 2283516); note: the transcript read is the microRNA miR-122
Outline: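 Human liver HepaRG cultures receive test chemicals for 48 h at eight half-log concentrations from 100 uM. Expression is quantified by qRT-PCR with ACTB/GAPDH/POLR2A normalization and fitted bidirectionally against 0.5% DMSO.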

[4] = read-out: matrix metalloproteinase-10 (MMP10), MMP10 (gene 4319); experiment: LTEA_HepaRG_MMP10: Life Technologies and Expression Analysis (LTEA) Assay for matrix metalloproteinase-10 (MMP10) using HepaRG (AID 2283517)
Outline: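 In differentiated HepaRG cultures kept in 0.5% DMSO, test chemicals act for 48 h over an eight-point range with a top dose of 100 uM. Expression is then quantified by TaqMan RT-PCR against ACTB, GAPDH and POLR2A.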

MYC, MYC (gene 4609) = experiment: LTEA_HepaRG_MYC: Life Technologies and Expression Analysis (LTEA) Assay for MYC using HepaRG (AID 2283518)
Outline: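 Cells are thawed, plated and cultured 48 h, then treated for 48 h with test chemicals (eight half-log concentrations from 100 uM, 0.5% DMSO vehicle). RNA is isolated and MYC expression quantified by qRT-PCR against three housekeeping genes.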

[5] = read-out: matrix metalloproteinase-3 (MMP3), MMP3 (gene 4314); experiment: LTEA_HepaRG_MMP3: Life Technologies and Expression Analysis (LTEA) Assay for matrix metalloproteinase-3 (MMP3) using HepaRG (AID 2283519)
Outline: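 Human liver HepaRG cultures received chemicals (top concentration 100 uM, 0.5% DMSO) for 48 h in duplicate. MMP3 mRNA induction or loss was then assessed via TaqMan qRT-PCR with housekeeping-gene normalisation.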

[6] = read-out: Paternally Expressed 10 (PEG10), PEG10 (gene 23089); experiment: LTEA_HepaRG_PEG10: Life Technologies and Expression Analysis (LTEA) Assay for Paternally Expressed 10 (PEG10) using HepaRG (AID 2283520);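 for AC50: PEG10 transcript by qRT-PCR normalised to ACTB GAPDH and POLR2A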
Outline: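 Human HepaRG cultures are dosed for 48 h across an eight-point half-log series starting at 100 uM, with 0.5% DMSO as vehicle and baseline. Gain or loss of PEG10 transcript is measured by qRT-PCR and fitted in both directions.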

[7] = read-out: Nuclear factor NF-kappa-B p105 subunit (Homo sapiens) (UniProt P19838); experiment: LTEA_HepaRG_NFKB1: Life Technologies and Expression Analysis (LTEA) Assay for Nuclear Factor Kappa B Subunit 1 (NFKB1) using HepaRG (AID 2283521)
Outline: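 Differentiated human HepaRG cells in serum-free induction medium with 0.5% DMSO were exposed for 48 h to eight half-log concentrations, top 100 uM, in duplicate. NFKB1 mRNA measured by Fluidigm TaqMan qRT-PCR, normalised to ACTB, GAPDH and POLR2A; bidirectional fit versus DMSO.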

[8] = read-out: Protein phosphatase 2A (PPP2R4), PTPA (gene 5524); experiment: LTEA_HepaRG_PPP2R4: Life Technologies and Expression Analysis (LTEA) Assay for Protein phosphatase 2A (PPP2R4) using HepaRG (AID 2283522)
Outline: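 Cells were plated, cultured 48 h, switched to serum-free induction medium, then dosed for 48 h (8 points, max 100 uM, 0.5% DMSO). RNA was isolated and PPP2R4 expression measured by TaqMan qRT-PCR.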

[9] = read-out: Phosphatase and tensin (PTEN), PTEN (gene 5728); experiment: LTEA_HepaRG_PTEN: Life Technologies and Expression Analysis (LTEA) Assay for Phosphatase and tensin (PTEN) using HepaRG (AID 2283523)
Outline: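 Expression of PTEN is quantified in the human liver line HepaRG following two days of dosing (top concentration 100 uM, half-log dilutions, 0.5% DMSO). Values derive from bidirectional curve fitting relative to DMSO controls.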

[10] = read-out: solute carrier (SLC22A1), SLC22A1 (gene 6580); experiment: LTEA_HepaRG_SLC22A1: Life Technologies and Expression Analysis (LTEA) Assay for solute carrier (SLC22A1) using HepaRG (AID 2283524);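 for AC50: TaqMan qRT-PCR normalized to ACTB GAPDH and POLR2A housekeeping genes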
Outline: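 Transcript induction or suppression of SLC22A1 in human HepaRG cultures is scored after 48 h chemical treatment, with DMSO (0.5%) as baseline for bidirectional fitting. Concentrations span eight half-log points topping at 100 uM.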

[11] = read-out: Pyruvate Dehydrogenase Kinase 4 (PDK4), PDK4 (gene 5166); experiment: LTEA_HepaRG_PDK4: Life Technologies and Expression Analysis (LTEA) Assay for Pyruvate Dehydrogenase Kinase 4 (PDK4) using HepaRG (AID 2283525)
Outline: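 Eight-point, half-log concentration series (max 100 uM, 0.5% DMSO) applied to differentiated HepaRG cells for 48 h in duplicate. Endpoint: PDK4 mRNA induction or repression by qRT-PCR against DMSO baseline.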

[12] = read-out: NAD(P)H dehydrogenase [quinone] 1 (NQO1), NQO1 (gene 1728); experiment: LTEA_HepaRG_NQO1: Life Technologies and Expression Analysis (LTEA) Assay for NAD(P)H dehydrogenase [quinone] 1 (NQO1) using HepaRG (AID 2283526)
Outline: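 Transcript induction or suppression is quantified by qRT-PCR in human HepaRG liver cells dosed for 48 hours. Eight half-log concentrations topping at 100 uM are used, with 0.5% DMSO as vehicle and baseline.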

[13] = read-out: Nuclear factor erythroid 2-related factor 2 (Homo sapiens) (UniProt Q16236); experiment: LTEA_HepaRG_NFE2L2: Life Technologies and Expression Analysis (LTEA) Assay for Nuclear factor erythroid 2-related factor 2 (NFE2L2) Transcription Factor using HepaRG (AID 2283527)
Outline: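 Human liver HepaRG line treated in duplicate for 48 h with an eight-point series topping at 100 uM. Gene expression of NFE2L2 by qRT-PCR, bidirectionally fitted against the vehicle control.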

[14] = read-out: Signal transducer and activator of transcription 3 (Homo sapiens) (UniProt P40763); experiment: LTEA_HepaRG_STAT3: Life Technologies and Expression Analysis (LTEA) Assay for Signal transducer and activator of transcription (STAT3) using HepaRG (AID 2283529)
Outline: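 In this transcriptional endpoint, HepaRG cultures receive test chemicals at up to 100 uM for 48 h, tested in duplicate. STAT3 mRNA is normalized to ACTB, GAPDH and POLR2A.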

[15] = read-out: solute carrier (SLCO1B1), SLCO1B1 (gene 10599); experiment: LTEA_HepaRG_SLCO1B1: Life Technologies and Expression Analysis (LTEA) Assay for solute carrier (SLCO1B1) using HepaRG (AID 2283530)
Outline: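 Gain or loss of SLCO1B1 mRNA is fitted against the 0.5% DMSO vehicle in human HepaRG liver cells treated 48 h at up to 100 uM in half-log steps. Expression comes from qRT-PCR normalized to endogenous controls.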

[16] = read-out: Transforming Growth Factor (TGFA), TGFA (gene 7039); experiment: LTEA_HepaRG_TGFA: Life Technologies and Expression Analysis (LTEA) Assay for Transforming Growth Factor (TGFA) using HepaRG (AID 2283532)
Outline: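 Gene expression of TGFA was quantified by qRT-PCR after human HepaRG cells were treated for 48 h with test chemicals (eight concentrations, highest 100 uM, 0.5% DMSO). Activity in either direction was fitted relative to DMSO.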

[17] = read-out: Transforming Growth Factor (TGFB1), TGFB1 (gene 7040); experiment: LTEA_HepaRG_TGFB1: Life Technologies and Expression Analysis (LTEA) Assay for Transforming Growth Factor (TGFB1) Transporter using HepaRG (AID 2283533)
Outline: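 Expression change of TGFB1 in human HepaRG cells is measured after a 48 h chemical exposure, up to 100 uM in 0.5% DMSO vehicle. Curves are fitted in both directions relative to the DMSO baseline.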

TIMP1, TIMP1 (gene 7076) = experiment: LTEA_HepaRG_TIMP1: Life Technologies and Expression Analysis (LTEA) Assay for TIMP1 using HepaRG (AID 2283534)
Outline: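 We dosed human liver HepaRG cultures for 48 hours with up to 100 uM test chemical and measured TIMP1 expression by qRT-PCR. Activity in either direction is fitted relative to the 0.5% DMSO vehicle.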

[18] = read-out: Tumor necrosis factor receptor 1 (TNFRSF1A), TNFRSF1A (gene 7132); experiment: LTEA_HepaRG_TNFRSF1A: Life Technologies and Expression Analysis (LTEA) Assay for Tumor necrosis factor receptor 1 (TNFRSF1A) using HepaRG (AID 2283535)
Outline: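 Expression of TNFRSF1A in human HepaRG liver cells was measured by qRT-PCR 48 h after chemical dosing (maximum 100 uM). Bidirectional curve fitting used 0.5% DMSO as baseline.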

Measured: AC50

Nuclear factor NF-kappa-B p105 subunit (Homo sapiens), sequence (P19838 whole entry, looked up): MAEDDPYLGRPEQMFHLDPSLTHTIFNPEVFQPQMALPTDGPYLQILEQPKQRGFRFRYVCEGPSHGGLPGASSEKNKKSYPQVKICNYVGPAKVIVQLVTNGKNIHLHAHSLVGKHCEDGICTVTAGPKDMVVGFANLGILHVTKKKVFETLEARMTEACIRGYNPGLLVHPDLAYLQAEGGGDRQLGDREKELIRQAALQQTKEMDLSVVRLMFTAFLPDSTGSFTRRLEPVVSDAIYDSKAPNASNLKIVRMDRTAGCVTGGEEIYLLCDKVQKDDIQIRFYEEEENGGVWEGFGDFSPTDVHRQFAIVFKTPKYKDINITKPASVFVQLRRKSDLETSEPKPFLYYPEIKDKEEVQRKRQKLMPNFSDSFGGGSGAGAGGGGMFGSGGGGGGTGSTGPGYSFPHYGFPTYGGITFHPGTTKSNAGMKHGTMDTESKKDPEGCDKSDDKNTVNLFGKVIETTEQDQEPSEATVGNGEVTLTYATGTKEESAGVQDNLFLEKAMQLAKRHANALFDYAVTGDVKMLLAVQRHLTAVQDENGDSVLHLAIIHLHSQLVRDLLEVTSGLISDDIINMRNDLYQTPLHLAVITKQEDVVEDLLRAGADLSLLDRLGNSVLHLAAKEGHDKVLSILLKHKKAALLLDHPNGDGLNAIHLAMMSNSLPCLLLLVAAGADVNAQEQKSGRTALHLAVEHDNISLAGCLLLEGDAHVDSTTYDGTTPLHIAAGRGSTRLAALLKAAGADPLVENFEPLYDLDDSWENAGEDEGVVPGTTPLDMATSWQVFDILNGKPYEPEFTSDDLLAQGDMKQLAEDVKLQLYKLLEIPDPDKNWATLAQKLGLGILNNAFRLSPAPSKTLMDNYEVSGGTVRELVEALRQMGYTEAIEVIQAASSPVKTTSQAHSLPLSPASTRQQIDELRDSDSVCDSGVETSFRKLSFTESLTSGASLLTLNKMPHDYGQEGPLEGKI
Signal transducer and activator of transcription 3 (Homo sapiens), sequence (P40763 whole entry, looked up): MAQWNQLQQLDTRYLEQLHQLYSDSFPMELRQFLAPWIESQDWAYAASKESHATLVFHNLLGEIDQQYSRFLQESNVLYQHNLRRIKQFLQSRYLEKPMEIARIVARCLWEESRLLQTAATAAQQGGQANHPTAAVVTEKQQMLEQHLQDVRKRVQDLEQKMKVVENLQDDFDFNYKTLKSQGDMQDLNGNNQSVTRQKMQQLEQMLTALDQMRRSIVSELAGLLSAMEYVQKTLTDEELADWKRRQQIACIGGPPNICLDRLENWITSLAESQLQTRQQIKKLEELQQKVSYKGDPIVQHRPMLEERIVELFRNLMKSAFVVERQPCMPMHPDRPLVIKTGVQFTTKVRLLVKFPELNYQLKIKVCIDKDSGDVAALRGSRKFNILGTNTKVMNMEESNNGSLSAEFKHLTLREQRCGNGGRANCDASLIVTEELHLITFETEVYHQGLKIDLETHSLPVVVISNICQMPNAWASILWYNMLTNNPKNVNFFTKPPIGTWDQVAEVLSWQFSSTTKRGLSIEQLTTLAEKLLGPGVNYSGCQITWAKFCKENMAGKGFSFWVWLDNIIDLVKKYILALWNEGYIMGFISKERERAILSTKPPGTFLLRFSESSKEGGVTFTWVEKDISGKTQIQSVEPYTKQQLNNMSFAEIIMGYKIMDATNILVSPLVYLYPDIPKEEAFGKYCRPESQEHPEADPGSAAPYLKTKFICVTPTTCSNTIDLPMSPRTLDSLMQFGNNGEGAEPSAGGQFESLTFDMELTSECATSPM
Nuclear factor erythroid 2-related factor 2 (Homo sapiens), sequence (Q16236 whole entry, looked up): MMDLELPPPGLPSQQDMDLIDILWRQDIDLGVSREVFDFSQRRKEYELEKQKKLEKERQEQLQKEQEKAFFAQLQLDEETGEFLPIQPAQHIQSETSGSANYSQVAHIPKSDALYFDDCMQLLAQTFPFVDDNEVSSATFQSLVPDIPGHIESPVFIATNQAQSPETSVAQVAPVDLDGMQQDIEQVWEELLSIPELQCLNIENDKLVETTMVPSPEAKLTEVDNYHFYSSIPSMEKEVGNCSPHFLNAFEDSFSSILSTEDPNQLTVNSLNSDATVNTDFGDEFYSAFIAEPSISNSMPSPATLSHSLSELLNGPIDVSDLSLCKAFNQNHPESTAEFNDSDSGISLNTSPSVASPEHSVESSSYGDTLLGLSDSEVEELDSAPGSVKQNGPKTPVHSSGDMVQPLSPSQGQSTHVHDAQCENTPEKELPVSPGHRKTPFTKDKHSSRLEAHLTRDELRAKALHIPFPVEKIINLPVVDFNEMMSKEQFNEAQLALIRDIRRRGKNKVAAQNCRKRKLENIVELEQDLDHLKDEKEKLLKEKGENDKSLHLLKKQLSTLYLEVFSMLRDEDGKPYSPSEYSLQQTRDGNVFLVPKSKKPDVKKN

O=C1C2(Cl)C3(Cl)C4(Cl)C(Cl)(Cl)C5(Cl)C3(Cl)C1(Cl)C5(Cl)C24Cl (centres undefined)
active: [2] 91.9 µM | [3] 93.8 µM | [4] 88.8 µM | MYC, MYC (gene 4609) 24.9 µM | [6] 93.4 µM | [8] 15.8 µM | [10] 19.3 µM | [11] 92.7 µM | [13] 92.1 µM | [14] 93.1 µM | [15] 93.5 µM | [17] 92.5 µM | TIMP1, TIMP1 (gene 7076) 93.4 µM
inactive: [1] | [5] | [7] | [9] | [12] | [16] | [18]

CCOP(=S)(OCC)SCSP(=S)(OCC)OCC
active: MYC, MYC (gene 4609) 0.09 µM | [11] 20.4 µM | [18] 214 nM
inactive: [1] | [2] | [3] | [4] | [5] | [6] | [7] | [8] | [9] | [10] | [12] | [13] | [14] | [15] | [16] | [17] | TIMP1, TIMP1 (gene 7076)

Oc1cccc2cccnc12
inactive: [1] | [2] | [3] | [4] | MYC, MYC (gene 4609) | [5] | [6] | [8] | [9] | [10] | [11] | [12] | [13] | [14] | [15] | [16] | [17] | TIMP1, TIMP1 (gene 7076) | [18]

CC(C)(OO)c1ccccc1
inactive: [1] | [2] | [3] | [4] | MYC, MYC (gene 4609) | [5] | [6] | [7] | [8] | [9] | [10] | [11] | [12] | [13] | [14] | [15] | [16] | [17] | TIMP1, TIMP1 (gene 7076) | [18]

C=C(C)C(=O)[O][Sn]([CH2]CCC)([CH2]CCC)[CH2]CCC
active: [1] 2.37 µM | [2] 6.44 µM | MYC, MYC (gene 4609) 2.77 µM | [7] 94.9 µM | [9] 15.8 µM | [10] 2.7 µM | [11] 1.18 µM | [12] 9.2 µM | [13] 61.3 µM | [15] 2.57 µM | [16] 2.42 µM | [17] 2.44 µM
inactive: [3] | [4] | [5] | [6] | [8] | [14] | TIMP1, TIMP1 (gene 7076) | [18]

CCOP(=S)(OCC)Oc1nc(Cl)c(Cl)cc1Cl
inactive: [1] | [2] | [3] | [4] | MYC, MYC (gene 4609) | [5] | [6] | [7] | [8] | [9] | [10] | [11] | [12] | [13] | [14] | [15] | [16] | [17] | TIMP1, TIMP1 (gene 7076) | [18]

CC(C)(C)CC(C)(C)c1ccc(O)cc1
inactive: [1] | [2] | [3] | [4] | MYC, MYC (gene 4609) | [5] | [6] | [7] | [8] | [9] | [10] | [11] | [12] | [13] | [14] | [15] | [16] | [17] | TIMP1, TIMP1 (gene 7076) | [18]

C=CC(=O)OCCCCCC(C)C
inactive: [1] | [2] | [3] | [4] | MYC, MYC (gene 4609) | [5] | [6] | [7] | [8] | [9] | [10] | [11] | [12] | [13] | [14] | [15] | [16] | [17] | TIMP1, TIMP1 (gene 7076) | [18]

From PubChem BioAssay (EPA / NIEHS)
